This is an account of results in PubChem BioAssay (Tox21).

Records with an inconclusive call do not appear. Where a call stands in place of a potency, no number is given. A structure can be active in one record and inactive in another. Active and inactive are the calls of the source. Calls follow the shape of the dose curve; as a rule, active = well fitted cell-killing curve with a large enough effect in the repeat runs; inconclusive = weak or mixed curves, or effect the other way; inactive = flat fitted curve, though single readings scatter.
Potency is read from the fitted curve at half-maximal effect.

A short description of this assay: qHTS RealTime-Glo MT Cell Viability Assay in HepG2 cells - 40 hour (AID 1224870). Also: nearly all actives have a fitted effect of over 50% in size. The following applies: RealTime-Glo luminescence; series mostly up to 76.8 µM. The text has this: National Center for Advancing Translational Sciences [NCATS]
NIH Chemical Genomics Center [NCGC]
U.S. Environmental Protection Agency [EPA]
National Institutes of Environmental Health Sciences [NIEHS]
National Toxicology Program [NTP]
U.S. Food and Drug Administration [FDA]
Measure of cell viability is critical in the cell-base assay. Analysis of cell viability is necessary for the characterization of cell responses to cytotoxic drugs and environmental stress. A RealTime-Glo MT Cell Viability Assay to monitor cell viability in real time of continues cell culture during 40 hours of compound treatment was used to screen Tox21 10K library compounds in HepG2 cells. The RealTime-Glo MT Cell Viability Assay is a nonlytic, homogeneous, bioluminescent method to measure cell viability in real time using a simple, plate-based method. The assay involves adding NanoLuc luciferase and a cell-permeant prosubstrate to cells in culture. Viable cells reduce the proprietary prosubstrate to generate a substrate for NanoLuc luciferase. This substrate diffuses from cells into the surrounding culture medium, where it is rapidly used by the NanoLuc Enzyme to produce a luminescent signal. The signal correlates with the number of viable cells, making the assay well suited for cytotoxicity studies.
Tox21 Assay Protocol Summary:
The mixture of HepG2 cell suspension and reagents were dispensed at 600cells/6 ul/well in 1536-well tissue culture treated black solid bottom plates using a Multidrop dispenser. After the assay plates were incubated at a 37 C/5% CO2 incubator for 5 hours, 23 nL of compounds dissolved in DMSO, positive and negative controls was transferred to the assay plate by a pintool work station. The plates were incubated at 37 C for 40 hours. The luminescence intensity were measured at 0h, 8h, 16h, 24h, 32h and 40h time points using ViewLux plate reader during compound treatment.
`Cc1cc2nc3c(=O)[nH]c(=O)nc-3n(C[C@H](O)[C@H](O)[C@H](O)CO)c2cc1C`: the Potency entry is “inactive”.

Take `c1ccncc1`: the Potency entry is “inactive”.

With `O=C=Nc1ccc(Cc2ccc(N=C=O)cc2)cc1`, the Potency result was “inactive”.

Take `O=C(/C=C/C=C/c1ccc2c(c1)OCO2)N1CCCCC1`: the Potency entry is “inactive”.

Turning to `O=P(O)(O)O`, the Potency entry is “inactive”.

`COc1cccc2c1C(=O)c1c(O)c3c(c(O)c1C2=O)C[C@@](O)(C(=O)CO)C[C@@H]3O[C@H]1C[C@H](N)[C@H](O)[C@H](C)O1`: the Potency is 952 nM (active).

As for `CCC(C)c1ccccc1O` (stereo not given), the Potency entry is “inactive”.

In the case of `CCC(C)(O)CCCC(C)C` (stereo not given), the Potency result was “inactive”.

As to `O=Cc1ccccc1O`, the Potency entry is “inactive”.

For `Cc1[nH]c(=O)c(C#N)cc1-c1ccncc1`, the Potency result is “inactive”.

`CC(CCC(=O)O)(c1ccc(O)cc1)c1ccc(O)cc1`: the Potency entry is “inactive”.

As to `CC(C)(C)NC(=O)[C@H]1CC[C@H]2[C@@H]3CC[C@H]4NC(=O)C=C[C@]4(C)[C@H]3CC[C@]12C`, the Potency entry is “inactive”.

For `c1ccc(Nc2ccccc2)cc1`, the Potency was 43.6 µM (active) and inactive.

Take `CC(C)=CCCC(C)CCO` (stereo not given): the Potency entry is “inactive”.

In the case of `O=CCc1ccccc1`, the Potency result is “inactive”.

Regarding `CC(C)OC(=O)C(C)(C)Oc1ccc(C(=O)c2ccc(Cl)cc2)cc1`, the Potency entry was “inactive”.

`O=C1c2cccc(O)c2C(=O)c2c(O)cccc21`: the Potency entry is “inactive”.

As for `Nc1ccc(Cl)cc1Cl`, the Potency result was “inactive”.

Regarding `COc1c(Cl)c(Cl)c(Cl)c(Cl)c1Cl`, the Potency result was “inactive”.

Regarding `O=C(/C=C/c1ccccc1)OCc1ccccc1`, the Potency entry is “inactive”.

Regarding `OC(CCl)CCl`, the Potency entry was “inactive”.

Consider `Cc1ncc[nH]1`, for which the Potency entry was “inactive”.

Turning to `CC(=O)c1ccccn1`, the Potency result is “inactive”.

Regarding `CC1=CCC(C(C)(C)O)CC1` (stereo not given), the Potency result is “inactive”.

Turning to `c1cc(-c2ccncc2)ccn1`, the Potency result was “inactive”.

As to `Cc1c(C(N)=O)cc([N+](=O)[O-])cc1[N+](=O)[O-]`, the Potency result was “inactive”.

Consider `CC(C)=CCC/C(C)=C\CO`, for which the Potency result was “inactive”.

`CCCCOCCOCCO`: the Potency result was “inactive”.

`Cc1c(OCC(F)(F)F)ccnc1CS(=O)c1nc2ccccc2[nH]1` (stereo not given): the Potency entry is “inactive”.

In the case of `C=C(C)C(=O)OCCOC(=O)C(=C)C`, the Potency entry was “inactive”.

`Cc1ccc2c(n1)Oc1ccc(C(C)C(=O)OCC(=O)N(C)C)cc1C2` (stereo not given): the Potency result was “inactive”.

For the compound `COc1cc([C@@H]2c3cc4c(cc3[C@H](O)[C@H]3COC(=O)[C@H]23)OCO4)cc(OC)c1OC`, the Potency entry was “inactive”.

In the case of `O=C(COc1ccc(Cl)cc1)N1CCN(Cc2ccc3c(c2)OCO3)CC1`, the Potency result was “inactive”.

With `COC(=O)Nc1nc2ccc(S(=O)c3ccccc3)cc2[nH]1` (stereo not given), the Potency result is “inactive”.

As to `OC[C@H]1O[C@@H]2O[C@H]3[C@H](O)[C@@H](O)[C@@H](O[C@H]4[C@H](O)[C@@H](O)[C@@H](O[C@H]5[C@H](O)[C@@H](O)[C@@H](O[C@H]6[C@H](O)[C@@H](O)[C@@H](O[C@H]7[C@H](O)[C@@H](O)[C@@H](O[C@H]8[C@H](O)[C@@H](O)[C@@H](O[C@H]1[C@H](O)[C@H]2O)O[C@@H]8CO)O[C@@H]7CO)O[C@@H]6CO)O[C@@H]5CO)O[C@@H]4CO)O[C@@H]3CO`, the Potency entry was “inactive”.

Turning to `Cc1cccc(N(C)C(=S)Oc2ccc3ccccc3c2)c1`, the Potency entry is “inactive”.

Regarding `Nc1ncnc2nc[nH]c12`, the Potency result was “inactive”.

Regarding `CCCCC(CC)COCC1CO1` (stereo not given), the Potency result was “inactive”.

As for `CN1C(C(=O)Nc2ccccn2)=C(O)c2ccccc2S1(=O)=O`, the Potency entry is “inactive”.

On to `CCOCCOCCO`, for which the Potency result was “inactive”.
